D2 antag: D2 dopamine receptor (human) antagonism. 340,000 tested, 2% active. AID 485344. HEK293 TREx D2 cells, calcium flux, dopamine EC80. P14416. inhibition, % at 10 µM; in the data active = inhibition above about 30%; inactive = below that, where a call was filed; also: 0% is about no effect
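Dopamine at EC80 is the agonist stimulus; test compounds precede it by 180 s. Calcium flux read kinetically in a force-coupled, inducible HEK293 T-REx D2 cell line.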
D2 ag-1: activates the human D2 dopamine receptor | P14416 | DiscoveRx PathHunter D2 beta-arrestin, luminescence, 90 min; 100% = 57 uM dopamine signal | activation, % (concentration not given with the values) | 360,000 tested, 0.084% active; in the data active = activation above about 40%; inconclusive = between about 15% and that limit
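DiscoveRx PathHunter D2 beta-arrestin cells (2,100/well) attached overnight, then compound-stimulated 90 min at 37 C in HBSS/10 mM HEPES/0.1% Tween-20 buffer; beta-galactosidase complementation read by luminescence after 1 h at ambient temperature. Dopamine 57 uM final (EC100) as control.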
D2 PAM-1: D2 dopamine receptor (human) potentiation. P14416. HEK293 T-REx D2, calcium flux, EC20 dopamine potentiation. potentiation, % at 10 µM. 340,000 tested, 0.34% active;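 active = potentiation over 3 SD above the plate norm, cut at about 30% in these data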; also: 0% is about no effect
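Primary screen. Calcium kinetics in induced HEK293 T-REx D2 cells: compound pre-addition 180 s, EC20 dopamine, 180 s more.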
D2 ag-2: activates the human D2 dopamine receptor | P14416 | HEK293 T-REx D2 cells, calcium flux agonist mode | activation, % at 2 µM | 340,000 tested, 0.53% active | AID 485358;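 active = activation over 3 SD above normal in the single-dose calcium agonist read, cut at about 30% in these data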; also: 0% is about no effect
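Agonism is scored from calcium flux in a force-coupled, inducible HEK293 cell line expressing D2, read kinetically for 180 s after compound addition against dopamine controls.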
D2 PAM-2: human D2 receptor positive allosteric modulation; P14416; DiscoveRx D2 beta-arrestin cells, luminescence, 90 min; 100% = 57 uM dopamine signal; potentiation, % (test concentration not listed); 360,000 tested, 0.23% active; AID 624464; in the data active = potentiation above about 50%; inconclusive = mostly about 30% to 49%
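PathHunter D2 cells, attached overnight at 37 deg C, received compound in DMSO plus dopamine at EC20 (50 nM final) for 90 min at 37 deg C. Beta-arrestin recruitment was read as luminescence after 1 h with detection reagent at ambient temperature.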
D3 ag: D3 receptor agonism confirmed, beta-arrestin readout; Potency, µM (titrated, usually from 76.9 µM), inactives show at the highest dose activation, most hits filed as activators; 2,300 tested, 4% active; shares compounds with D2 ag-2; DiscoveRx D3 beta-arrestin cells, luminescence, 90 min;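 also: potency is read from the fitted curve at half-maximal effect; 100% = dopamine control response; nearly all actives have a fitted effect of over 70% in size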
Target sequence (P35462 whole entry, looked up): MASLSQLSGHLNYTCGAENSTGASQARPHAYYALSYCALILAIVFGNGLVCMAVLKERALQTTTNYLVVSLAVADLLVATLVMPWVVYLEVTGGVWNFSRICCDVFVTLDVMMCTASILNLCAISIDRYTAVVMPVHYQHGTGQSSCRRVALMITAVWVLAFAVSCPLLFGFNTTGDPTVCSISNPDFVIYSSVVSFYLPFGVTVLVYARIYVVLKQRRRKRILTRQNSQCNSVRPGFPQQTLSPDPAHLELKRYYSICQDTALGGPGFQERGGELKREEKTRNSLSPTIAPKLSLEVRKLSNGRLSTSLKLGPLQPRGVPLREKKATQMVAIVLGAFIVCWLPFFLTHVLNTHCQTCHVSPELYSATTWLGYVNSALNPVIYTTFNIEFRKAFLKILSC
D2 ag-3: D2 receptor agonism, beta-arrestin counterscreen | shares compounds with D2 ag-2 | DiscoveRx PathHunter D2 beta-arrestin, luminescence, 90 min; response scale: percent relative to full dopamine signal | Potency, µM (titrated, usually from 76.9 µM), for inactives: top-dose activation, hits mostly activators | 2,300 tested, 5.9% active | AID 720507; also: potency is read from the fitted curve at half-maximal effect; % of control where 0% means no effect; nearly all actives have a fitted effect of over 70% in size
An asterisk follows results filed as active. This is a sample that favours compounds with a hit; in the whole collection about 2.4% have one here. Unless noted, calls follow the shape of the dose curve; as a rule, active = well fitted activation curve with a large enough effect; inconclusive = small, poorly fitted or top-dose-only effect; inactive = flat fitted curve, though single readings scatter.

Results for COc1ccccc1CNCC(=O)Nc1cc(S(=O)(=O)N2CCCCCC2)ccc1Cl ?
D2 antag: 85*; D2 ag-1: 1; D2 PAM-1: -5; D2 ag-2: 0; D2 PAM-2: -21; D3 ag: 23%; D2 ag-3: 30%

Results for CCN(CC)S(=O)(=O)c1ccc(C)c(NC(=O)CNCc2ccccc2OC)c1 ?
D2 antag: 96*; D2 ag-1: inconclusive; D2 PAM-1: -32; D2 ag-2: 82*; D2 PAM-2: 1; D3 ag: inconclusive; D2 ag-3: inconclusive

What do the screens show for `O=C(NCC(c1ccco1)N1CCN(c2ccccc2F)CC1)c1ccco1` (configuration not stated)?
D2 antag: 54*; D2 ag-1: inconclusive; D2 PAM-1: -10; D2 ag-2: 32*; D2 PAM-2: 8; D3 ag: inconclusive; D2 ag-3: inconclusive

Results for O=c1cc(-c2c(F)c(F)c(F)c(F)c2F)oc2ccccc12 ?
D2 antag: -9; D2 ag-1: -3; D2 PAM-1: 18; D2 ag-2: 0; D2 PAM-2: -18

How did CC(C)(C)NC(=O)C1(N2C(=O)c3ccccc3C2=O)CCCC1 do in these assays?
D2 ag-1: -2; D2 PAM-2: -27

How did Cc1cc(NC(=O)CSc2nc(-c3ccco3)cc(C(F)(F)F)n2)n(-c2ccccc2)n1 do in these assays?
D2 antag: 7; D2 ag-1: -1; D2 PAM-1: 14; D2 ag-2: 1; D2 PAM-2: -2

What do the screens show for `COc1cc(S(=O)(=O)NCc2ccc(F)cc2)ccc1-n1cnnn1`?
D2 antag: 7; D2 ag-1: -1; D2 PAM-1: -12; D2 ag-2: -1; D2 PAM-2: -10

How did O=C(O)CCn1cc(-c2ccc(F)cc2)nc1-c1ccncc1 do in these assays?
D2 ag-1: -1; D2 PAM-2: -7; D3 ag: -13%; D2 ag-3: -5%

Results for COc1cc(OC)cc(C(=O)N2CCN(c3ccccn3)CC2)c1 ?
D2 antag: -4; D2 ag-1: 5; D2 PAM-1: 3; D2 ag-2: -1; D2 PAM-2: 1

Results for CCN(CC)S(=O)(=O)c1ccc(C)c(C)c1 ?
D2 antag: -15; D2 ag-1: -2; D2 PAM-1: -7; D2 ag-2: -1; D2 PAM-2: -9

What do the screens show for `CC(=O)N/C(=C/C(C)C)c1ccccc1`?
D2 antag: 1; D2 ag-1: -1; D2 PAM-1: -7; D2 ag-2: 0; D2 PAM-2: -2; D3 ag: -2%; D2 ag-3: -4%

How did O=[N+]([O-])c1cccc(N/N=C/c2cccc(O)c2O)c1 do in these assays?
D2 antag: -10; D2 ag-1: 9; D2 PAM-1: 1; D2 ag-2: 1; D2 PAM-2: 6

What do the screens show for `Cc1ccc(-c2c(C(=O)N/N=C/c3cccs3)nnn2-c2nonc2N)cc1`?
D2 ag-1: 2; D2 PAM-1: 16; D2 PAM-2: -2; D3 ag: -3%; D2 ag-3: -2%

Results for NC(=O)[C@@H]1[C@@H]2C(=O)N(c3ccc(F)cc3)C(=O)[C@@H]2[C@H]2C=Cc3ccccc3N21 ?
D2 antag: -15; D2 ag-1: -4; D2 PAM-1: 12; D2 ag-2: 1; D2 PAM-2: -10

How did O=C(N[C@@H](Cc1ccccc1)C(=O)OCc1ccccc1)c1nc[nH]c1C(=O)NCc1ccccc1 do in these assays?
D2 antag: -13; D2 ag-1: -7; D2 PAM-1: -2; D2 ag-2: 0; D2 PAM-2: -7

Results for COc1cccc(-c2cnc(C(O)c3ccc(Cl)cc3C)[nH]2)c1 (configuration not stated) ?
D2 ag-1: 4; D2 PAM-2: -10

What do the screens show for `O=C(CCSc1ccc(F)cc1)NNC(=O)c1ccccc1Cl`?
D2 antag: -19; D2 ag-1: 5; D2 PAM-1: 0; D2 ag-2: 0; D2 PAM-2: -4; D3 ag: -4%; D2 ag-3: 1%

Results for O=C(NCCCn1ccnc1)C(=O)NCC(c1ccco1)N1CCN(c2ccccc2)CC1 (configuration not stated) ?
D2 antag: 16; D2 ag-1: 54*; D2 PAM-1: -24; D2 ag-2: 63*; D2 PAM-2: 15; D3 ag: 20%; D2 ag-3: inconclusive

Results for O=c1[nH]nc(C(F)(F)F)c2nnn(Cc3ccccc3Cl)c12 ?
D2 antag: -1; D2 ag-1: 5; D2 PAM-1: -1; D2 ag-2: 0; D2 PAM-2: 1

What do the screens show for `COCc1c(C(=O)N2CCN(Cc3ccc4c(c3)OCO4)CC2)oc2ccccc12`?
D2 antag: 70*; D2 ag-1: 46*; D2 PAM-1: -21; D2 ag-2: 70*; D2 PAM-2: 16; D3 ag: 15%; D2 ag-3: 10µM*

What do the screens show for `Cc1[nH]c2ccccc2c1NC(=O)CN1CCN(C(=O)c2ccco2)CC1`?
D2 antag: 61*; D2 ag-1: 54*; D2 PAM-1: -22; D2 ag-2: 87*; D2 PAM-2: inconclusive; D3 ag: 1%; D2 ag-3: inconclusive

How did O=S1(=O)C[C@H](N2CCCC2)[C@@H](COCc2ccccc2)N1 do in these assays?
D2 ag-1: -2; D2 PAM-2: -7

How did COCCNC(=O)CSc1nnc2[nH]c(=O)cc(C)n12 do in these assays?
D2 PAM-1: 1; D2 ag-2: -1

Results for CN1CCN(C(=O)N2c3ccccc3C=Cc3ccccc32)CC1 ?
D2 antag: -11; D2 ag-1: -1; D2 PAM-1: -18; D2 ag-2: 54*; D2 PAM-2: -10; D3 ag: -4%; D2 ag-3: -4%

How did O=C(CSC1=NS(=O)(=O)c2cc(Cl)ccc2N1)NCCc1ccccc1 do in these assays?
D2 antag: 21; D2 ag-1: 2; D2 PAM-1: -20; D2 ag-2: 41*; D2 PAM-2: 8; D3 ag: 8%; D2 ag-3: 6%

Results for O=[N+]([O-])c1c(NCCO)cc(N2CCN(Cc3ccc4c(c3)OCO4)CC2)c2nonc12 ?
D2 antag: -12; D2 ag-1: -3; D2 PAM-1: -19; D2 ag-2: 40*; D2 PAM-2: -25; D3 ag: -1%; D2 ag-3: 13%

Results for CCOC(=O)c1cc(-c2ccccc2)n(CCCC(=O)Nc2ccc(C)c(Cl)c2)c1C ?
D2 PAM-1: -4; D2 ag-2: -1

High-throughput results: PubChem BioAssay, National Center for Advancing Translational Sciences (NCATS)
